Source: PubChem BioAssay (National Center for Advancing Translational Sciences (NCATS))
DRD3 antagonist – qHTS of D3 Dopamine Receptor Antagonist: qHTS; D(3) dopamine receptor (Homo sapiens), P35462; D3R cells, DiscoveRx beta-arrestin luminescence, antagonist mode; stronger effect = lower value; max response, negative = inhibition, %; hit rate 2.5% among 360,000; AID 652054, 2013; in the data active means max response below about -50%; inconclusive means no clear call, values can overlap the other calls
Target sequence (P35462 whole entry, looked up): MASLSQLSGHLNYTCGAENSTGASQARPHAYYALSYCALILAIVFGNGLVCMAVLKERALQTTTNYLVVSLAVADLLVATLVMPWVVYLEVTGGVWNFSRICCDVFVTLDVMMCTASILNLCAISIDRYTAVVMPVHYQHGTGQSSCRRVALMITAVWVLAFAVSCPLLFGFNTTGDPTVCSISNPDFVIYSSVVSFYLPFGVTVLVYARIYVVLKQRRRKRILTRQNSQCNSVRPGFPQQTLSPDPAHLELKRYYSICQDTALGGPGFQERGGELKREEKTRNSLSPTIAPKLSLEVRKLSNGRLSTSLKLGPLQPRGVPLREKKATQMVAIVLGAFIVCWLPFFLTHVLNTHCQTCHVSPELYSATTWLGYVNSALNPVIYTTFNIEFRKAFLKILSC
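Cells expressing the human receptor were seeded at 1500 cells/well, incubated overnight at 37 degrees C in 5% CO2, then exposed to library compounds with dopamine controls for 90 minutes at 37 degrees C before luminescent detection.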
D1 PAM – Potentiators of Human D1 Dopamine Receptor: qHTS; HEK293 TREx D1 cells, calcium flux, dopamine EC20 potentiation; potentiation, % at 10 µM; hit rate 0.036% among 360,000; AID 504651, 2011; in the data active means potentiation above about 30%
DRD3 agonist – qHTS of D3 Dopamine Receptor Agonist: qHTS. D(3) dopamine receptor (Homo sapiens), P35462. D3R DiscoveRx beta-arrestin cells, luminescence, 90 min. max activation, %. hit rate 0.58% among 410,000. AID 652048, 2013; in the data active means max activation above about 30%
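Cells at 1500/well, incubated overnight, then treated with pinned compounds (dopamine as control) for 90 min at 37 degrees C. DiscoveRx reagent added for 30 - 60 minutes at room temperature; luminescence read.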
D1 agonist – Allosteric Agonists of the Human D1 Dopamine Receptor: qHTS; D(1A) dopamine receptor (Homo sapiens), P21728; HEK293 T-REx D1 cells, calcium flux, agonist mode; activation, % at 2 µM; hit rate 1% among 360,000; AID 504660, 2011; in the data active means activation above about 30%
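Agonism was scored from calcium flux recorded over 180 s (1 read/s) after pintool compound addition, following a 10-cycle baseline. Cells were inducible force-coupled HEK293 TREx D1, plated overnight at 30 C and loaded with no-wash calcium dye.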
D1 antagonist – Antagonist of Human D 1 Dopamine Receptor: qHTS; D(1A) dopamine receptor (Homo sapiens), P21728; HEK293 TREx D1 cells, calcium flux, dopamine EC80; stronger effect = lower value; activity change, negative = inhibition, % at 10 µM; hit rate 3.2% among 360,000; AID 504652, 2011; in the data active means activity change below about -30%
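Antagonism measured as reduced calcium response to an EC80 dopamine addition following 180 s compound pre-read; cells were inducible HEK293 Trex D1 plated overnight at 30 C, read kinetically at 1 cycle/sec.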
Each line names hits and unclear results; the compound was inactive in the other large screens; ! = not active in a repeat. The list is not random: actives were taken first. Their share in the collection is about 6%.

COc1cc(NC(=O)Cc2cccs2)c(C(=O)O)cc1OC	D1 antagonist -32
CC1CCCCN1C(=O)CSc1nnc2c(n1)[nH]c1ccc(F)cc12 (stereo not given)	none
Cc1cc(C)nc(NC(=NCCc2c[nH]c3ccc(Cl)cc23)NC(=O)c2ccccc2C)n1	none (no result: DRD3 antagonist)
COC(=O)c1ccc(Nc2nnc(-c3ccc(C)c(S(=O)(=O)N4CCN(C)CC4)c3)c3ccccc23)cc1	none (no result: DRD3 antagonist)
CSc1ncnc2c1ncn2CCCN1CCN(c2ncccn2)CC1	DRD3 agonist 38.0 (no result: D1 PAM, D1 agonist, D1 antagonist)
CN(C)c1ccc(/C=N/NC(=O)c2sccc2-n2cccc2)cc1	none
CC(=O)Nc1nc2ccccc2n1CCN(C)C	none
O=C(Nc1ccc(Cl)cc1)N1CCC(c2nc(-c3ccc(F)cc3)no2)CC1	D1 antagonist -50
CCN(CC)c1ccc(/C=C(\C#N)C(=O)NCc2ccccc2)cc1	D1 agonist 58
CCN(C/C=C/c1ccccc1OC)Cc1ccccc1	DRD3 antagonist -82
CCCCC(=O)Nc1nc2ccc3nc(C)sc3c2s1	DRD3 antagonist -80
CN1CCN(C(=O)CNc2ccc(C(F)(F)F)cc2[N+](=O)[O-])CC1	none
C[C@H](CO)N1C[C@H](C)[C@@H](CN(C)C(=O)Nc2ccccc2)Oc2ccc(NS(=O)(=O)c3ccc(F)cc3)cc2C1=O	DRD3 agonist 37 (no result: D1 PAM, D1 agonist, D1 antagonist)
Cn1c(=O)c2c(-c3ccccc3Br)n(C(C)(C)C)cc2n(C)c1=O	none (no result: DRD3 antagonist)
CCC/C=C/c1ccc(CN2C(C)C(=O)N(Cc3cn(CC4CCCCC4)nn3)CCS2(=O)=O)cc1 (stereo not given)	none (no result: D1 PAM, D1 agonist, D1 antagonist)
CC1Cc2cc(S(=O)(=O)N(Cc3ccccc3)C(C)C)ccc2N1C(=O)C1CCC1 (stereo not given)	none (no result: DRD3 antagonist)
COc1ccc2cc(C(=O)N3CCN(Cc4ccc5c(c4)OCO5)CC3)[nH]c2c1	D1 agonist 33
Cc1ccc(C2=NS(=O)(=O)N(C)C(C(=O)NCc3ccc(F)cc3)=C2)cc1	none
COc1cccc(N(CC(=O)N2CCCC2)S(C)(=O)=O)c1	none
CCOc1ccc(CNS(=O)(=O)c2c(C(=O)N3CCCCCC3)c(C)n(C)c2C)cc1OC	none (no result: DRD3 antagonist)
O=C(NC1CCN(Cc2ccc(F)cc2)CC1)c1ccccc1	DRD3 antagonist -72
Cn1nc(-c2ccc3c(c2)OCCO3)c2ccccc2c1=O	D1 antagonist -34
CCn1ncc(S(=O)(=O)N2CCN(c3cccc(OC)c3)CC2)c1C	D1 antagonist -35
COc1ccc(-c2nc(CN3CCN(Cc4cccc(F)c4)CC3)c(C)o2)cc1	none
O=C(NCC(c1ccco1)N1CCCC1)c1ccc(S(=O)(=O)Nc2ccc(F)cc2)cc1 (stereo not given)	D1 agonist 51 (no result: D1 PAM)
C=CCNCCOc1ccc(C)cc1[N+](=O)[O-]	DRD3 antagonist -72
CCOC(=O)c1cnc2ccccc2c1NCc1ccco1	D1 antagonist -39
Cn1c2ccccc2c(=O)c2ccc(F)cc21	none
CC(C)(C)C(=O)NC1(C(F)(F)F)NC(=O)N(c2ccccc2F)C1=O (stereo not given)	none
CN1CCN(Cc2ccc(-c3ccc(Cl)cc3)o2)CC1	DRD3 antagonist -71
CN(C)CCCn1c(=S)[nH]c2ccccc2c1=O	none
O=C(CC(=O)c1ccccn1)c1ccccc1	DRD3 antagonist inconclusive (no result: D1 PAM, D1 agonist, D1 antagonist)
CC1CN(CCCCOc2ccc(F)cc2)CC(C)O1 (stereo not given)	DRD3 antagonist -50.3 (no result: D1 antagonist)
Cc1ccc(Cl)cc1NC(=O)CCn1c(=O)c2cccn2c2cccnc21	none (no result: DRD3 antagonist)
COc1cccc(CN2CCNC(=O)C2CC(=O)NCCn2ccc3ccccc32)c1OC (stereo not given)	D1 antagonist -85
Cn1c2cc(Br)sc2c2cnn(Cc3c(F)cccc3Cl)c(=O)c21	D1 antagonist -94 (no result: DRD3 antagonist, DRD3 agonist)
CC(C)(C)OC(=O)N1CCC(NC(=O)c2nc[nH]c2C(=O)N2CCN(C(=O)OC(C)(C)C)CC2)CC1	none
COc1ccc(OCC(=O)Nc2ccc3c(c2)nc(CN2CCCC2)n3C)cc1	DRD3 antagonist -54.3
COc1ccc(NC(=O)NCCN2CCc3ccccc3C2)cc1	DRD3 antagonist -83.1
C[C@H](CO)N1C[C@H](C)[C@@H](CN(C)S(=O)(=O)c2ccccc2)Oc2ccc(NC(=O)Nc3ccc4c(c3)OCO4)cc2C1=O	none (no result: D1 PAM, D1 agonist, D1 antagonist)
CC1CCCN(CCOc2cccc(Oc3ccccc3)c2)C1 (stereo not given)	DRD3 antagonist -61
CCSc1nnc(NC(=O)c2cccs2)s1	none
CN(C)c1ccc(/C=C2\SC(=O)N(CC(O)Cn3c4ccccc4c4ccccc43)C2=O)cc1 (stereo not given)	D1 agonist 45.7
Cc1ccc(-n2cnc3cc(C(=O)NC4CCCCCC4)ccc32)cc1Cl	none (no result: DRD3 antagonist)
COc1cc([C@@H]2[C@H]3CNCC=C3C(C#N)=C(N)C2(C#N)C#N)ccc1OC(C)C	none
C=CCOc1nc2c(c(=O)n(C)c(=O)n2C)n1Cc1ccccc1Cl	DRD3 agonist 36.2
O=C(CCCN1CCC(C(=O)c2ccc(F)cc2)CC1)c1ccc(F)cc1	DRD3 antagonist -101, D1 antagonist -85
O=S(=O)(c1ccc(Cl)cc1)N1CCC(N2CCOCC2)CC1	DRD3 antagonist inconclusive
CN(C)C(CNC(=O)c1cccc(S(=O)(=O)N2CCN(c3ccccc3)CC2)c1)c1ccccc1 (stereo not given)	DRD3 antagonist -71 (no result: D1 PAM, D1 agonist, D1 antagonist)
NC(=O)SCC(=O)Nc1ccc(Cl)c(Cl)c1	none
